# Source: ChEMBL document CHEMBL3988442, “University of Dundee, Small-Polar-MMV Screening Library” (2021)
# The whole screen tested about 48,000 compounds, of which about 13,000 (27%) showed an effect of 50% or more. The list shows a part of the results.
# Test system: Wolbachia pipientis
# Test: Anti-Wolbachia Cell-Based Screen
# Type: functional
# Design: scale not given: in the data most compounds retested in dose-response had high values
# Settings: 5 µM
row,SMILES,Percent Effect
1,COc1cc(-c2cc(C3CCOC3)c(C#N)c(N)n2)ccc1O (stereo not given),-3.198%
2,O=C1NCCO[C@H]2CN(C(=O)CCc3ccccc3Cl)CC[C@@H]12,-36.6%
3,CN1CCN(Cc2cnc3n2CCN(C(=O)c2cscn2)C3)CC1,22%
4,CCc1cc(N2CCN(C(C)=O)CC2)n2nc(C)c(C)c2n1,-3.628%
5,CN(C)c1nc2c(c(N3CCC4(CCCNC4=O)C3)n1)CCCC2 (stereo not given),9.775%
6,CCC(C)(C)n1nnnc1C(c1cccs1)N1CCc2ccccc2C1 (stereo not given),110.2%
7,CC(C)C1C(=O)NCCN1C(=O)CCCc1nc(C(C)(C)C)no1 (stereo not given),-23.49%
8,CCN(CC)Cc1ccccc1NC(=O)N(C)Cc1ccc(OC)cc1,-34.67%
9,Cc1nc(C)c(CC(=O)NCc2cccnc2OC2CCCC2)c(=O)[nH]1,2.143%
10,Cc1ncnc2c1CCN(C(=O)c1ccncc1F)CC2.O=C(O)C(F)(F)F,-20.75%
11,CC1c2ccsc2CCN1Cc1cc2c(cc1O)OCO2 (stereo not given),137.7%
12,COCC(=O)N1CCN(Cn2nc(C)c(Br)c2C)CC1,100.8%
13,CCc1ccccc1OCCN1CC[C@@]2(O)CCNC[C@H]2C1,3.949%
14,Cc1oc(-c2cccc(F)c2)nc1CN1CCOCS1(=O)=O,-0.8413%
15,COCC1c2nnn(CC3CC3)c2CCN1C(=O)c1cc(C)[nH]c1C (stereo not given),-16.52%
16,CC(NCCN1CCN(C(=O)C2CCCC2)CC1)c1cnn(C)c1 (stereo not given),3.842%
17,Cc1[nH]ccc1C(=O)N1CCN(C)C2(CCC(=O)N(C)CC2)C1 (stereo not given),98.32%
18,CCNC(=O)N1CCC(NC(=O)NCCCc2cccc(F)c2)C1 (stereo not given),-2.549%
19,Fc1ccc(-c2nnc(CNC3CCc4ncnn4C3)o2)cc1 (stereo not given),-10.58%
20,CC(=O)N1CCN([C@@H]2CC[C@@H](NC(=O)c3cncc(C)c3)[C@H]2O)CC1,-9.247%
21,COCC1CN(Cc2ccoc2)Cc2cn(CC3CCOCC3)nc21 (stereo not given),-9.673%
22,O=C(CCn1ccnc1)N1CC[C@@H](c2ccc3ccccc3c2)[C@H](O)C1,3.256%
23,CS(=O)(=O)N[C@@H]1CN(Cc2ccc3ncccc3c2)C[C@H]1O,100.1%
24,CN(C)Cc1ccnc(C2CCCN2Cc2cc[nH]n2)n1 (stereo not given),-4.978%
25,Cc1cc(C)n(C2CN(Cc3ccc(C(=O)N4CCCC4)cc3)C2)n1,-4.233%
26,COc1ccccc1C(=O)N1CC(=O)N(CC2CC2)CC(O)C1 (stereo not given),108.3%
27,Cc1ccc(OCCC(=O)NC2CC(=O)N(C)C2)cc1C (stereo not given),-10.49%

row,SMILES,Percent Effect
1,CN(CCO)C(=O)c1coc(CN2CCN(c3ccccc3F)CC2)n1,24.23%
2,CC(Cn1cccn1)NC(=O)NCc1cccs1 (stereo not given),-5.342%
3,COCCNC(=O)[C@H]1CN(c2ncccn2)C[C@H]2OCC[C@@H]12,-34.97%
4,O=C1CN(CCCNC(=O)Nc2cccc(Cl)c2F)CCN1,1.597%
5,O=C1CCCN1CC1CN(C(=O)C2CCOCC2)Cc2nccn2C1 (stereo not given),-10.76%
6,COCc1n[nH]/c(=N\C(=O)c2c3c(nc4onc(C)c24)CCC3)s1,76.74%
7,O=C(O)C(F)(F)F.c1csc(CN2Cc3nccn3CC(Cn3cncn3)C2)n1 (stereo not given),-6.751%
8,Cc1cn2c(n1)CCC(NC(=O)c1c[nH]c(C)n1)C2 (stereo not given),3.74%
9,Cc1ncc(CNC(=O)CCOc2ccccc2)c(C2CCCN2C)n1 (stereo not given),-4.417%
10,O=C(Nc1cc(F)ccc1OCC1CCCO1)NC1CC1 (stereo not given),110.8%
11,COc1cccc2c1OCC(C(=O)N1CCN(S(=O)(=O)N(C)C)CC1)C2 (stereo not given),-34.53%
12,CCC(C)CS(=O)(=O)NCCc1csc(N2CCCC2)n1 (stereo not given),-21.99%
13,Cc1csc(N2CCCN(C(=O)CCN3CCCC3=O)CC2)n1,4.733%
14,CC(C)Sc1nnnn1C1CCCC1,-35.1%
15,O=C(O)C(F)(F)F.O=C(O)C(F)(F)F.c1cncc(COCC2CC[C@H]3[C@H](CCN3CC3CCOCC3)O2)c1 (stereo not given in full),-3.08%
16,Cc1ccc(N2CCCC3(COCCN(c4ccccn4)C3)C2)nn1.O=C(O)C(F)(F)F (stereo not given),88.94%
17,CCC(=O)N1CCCC1C(=O)N1CCC(Cc2ccc(F)cc2)CC1 (stereo not given),110.1%
18,Cc1n[nH]/c(=N\C(=O)c2c3c(nc4onc(C)c24)CCC3)s1,84.01%
19,O[C@H]1CN(Cc2c[nH]nc2-c2ccccc2)CC[C@@]12CCCO2,151.3%
20,CN(C)CC1CCCCN1C(=O)c1ccc(N2CCOCC2)cc1 (stereo not given),108.2%
21,COc1ccc(Oc2nccnc2C2CCN(C(C)=O)CC2)cc1,88.85%
22,CS(=O)(=O)c1ccc2c(c1)nc1n2[C@@H](CNCc2cccnc2)COC1,6.164%
23,COC(=O)CCNC(=O)c1coc(COc2ccc(F)cc2)n1,-5.567%
24,Cc1noc(C(C)C)c1C(=O)NCC1CCCN1Cc1ccccc1 (stereo not given),-8.242%
25,Cc1occc1C(=O)N1C[C@H](Oc2ccccn2)[C@H]2OCCC[C@H]21.O=C(O)C(F)(F)F,-5.077%
26,O=c1cc(CN2CCC(CCc3ccc(O)cc3)CC2)[nH]c(=O)[nH]1,-18.62%
27,Cc1nnc(CN(Cc2ccc3c(c2)OCO3)C2CCC(C)CC2)o1 (stereo not given),119.4%

row,SMILES,Percent Effect
1,CCC(NS(C)(=O)=O)c1ccccc1C (stereo not given),-2.544%
2,O=C(O)C(F)(F)F.O=C(c1ccccc1)N1C[C@H]2CCC[C@@]2(COCc2ccncc2)C1,12.44%
3,COc1ccc(CCN2CCCC(n3cncn3)C2)cc1 (stereo not given),-2.484%
4,O=C(O)CC(O)(CC(=O)O)C(=O)O.O[C@]1(c2ccccn2)CC[C@@H]2CN(Cc3cccc4ncccc34)C[C@@H]21,-10.13%
5,CCc1cc(CNC(=O)N(C2CC2)C(C)c2ccco2)on1 (stereo not given),-6.882%
6,C1CCN(CCOC2CCNCC2)CC1,5.861%
7,CCN(CC)C(=O)c1ccc(-n2ncc(C#N)c2N)cc1,113.8%
8,Cc1c(C)n(CC(O)CN2CCCCCC2)c2c(Cl)cccc12 (stereo not given),9.081%
9,Cc1ccc(OC2(C(=O)O)CCN(C(=O)c3ccsc3)CC2)cn1,-3.963%
10,Cc1cccc(CN2C[C@H]3OC(=O)N(CCCN4CCOCC4)[C@H]3C2)n1,-5.32%
11,CSc1cccc(CN2CCC(CCC(=O)NCCN(C)C)CC2)c1,-5.054%
12,Cc1cnc(NCC(C)(C)N2CCN(C)CC2)nc1,-0.3057%
13,O=S(=O)(C1CC1)N1CCO[C@@H]2CN(Cc3ccco3)C[C@@H]2C1,3.474%
14,CC(C)(C)S(=O)(=O)CCNC(=O)NCCCc1cccc(F)c1,22.42%
15,OCC(CO)N1CCC(c2nnc(Cn3ccnc3)n2C2CC2)CC1,11.43%
16,CNC(=O)c1c(C)cccc1NCc1nnc(C2CC2)o1,-4.757%
17,CC(C)Nc1nc2c(c(NC3CC3)n1)CN(C(=O)c1ccncc1)CC2,1.63%
18,Cc1cc(CN2CCC(CNC(=O)c3ccc(C#N)cc3)C2)[nH]n1 (stereo not given),-6.827%
19,CCc1ccc(C(=O)N2CCCn3nnc(Cn4cccn4)c3C2)cc1,1.938%
20,CN(C)[C@@H]1COC[C@@H]2CN(Cc3ccc4c(c3)OCO4)C[C@@H]21.O=C(O)C(F)(F)F.O=C(O)C(F)(F)F,-14.92%
21,C[C@@H]1CN(C2CCCCC2)CC[C@@]1(O)C1CCOCC1,98.71%
22,CC(C)(C)n1cc(C(=O)N2CCN(Cc3ccsc3)CC2)cn1,2.604%
23,CN(C)C(=O)N1Cc2ccccc2C2(CCN(C3CCOCC3)CC2)C1,-2.498%
24,CC(C)C(C)NC(=O)CN1CCSCC1 (stereo not given),15.54%
25,O=c1cc(N2CCc3ccccc3C2)cnn1CCC1CCOC1 (stereo not given),5.025%
26,CCc1oc(C(=O)NC(C)Cc2cnccn2)cc1CN1CCCC1 (stereo not given),92.2%
27,CC(=O)c1c(C)cc(C)c(Cn2ccnc2S(C)(=O)=O)c1C,-6.43%

row,SMILES,Percent Effect
1,CCN1C[C@@H]2CN(S(=O)(=O)c3cccs3)C[C@@H]2C1=O,-17.06%
2,CC(=O)N1CCN(Cc2ccc(OCc3nccn3C)cc2)CC1,94.07%
3,CC(C)CN1C(=O)COC[C@@H]1[C@H](O)c1ccc(NC(=O)C2CC2)cc1,-2.654%
4,Cc1nn(C)c(N2CCOCC2)c1CNC1CCS(=O)(=O)C1 (stereo not given),-13.17%
5,Cc1cnc(N)nc1N1CCN(CCCO)CC1,-5.518%
6,COCCn1cc(NCc2cccc3cn[nH]c23)cn1,-36.74%
7,CCc1csc(CNC2CCN(c3ccc(C)cc3)CC2)n1,-9.18%
8,O=C1c2cccnc2OC(CN2CCOCC2)CN1C1CCC1 (stereo not given),113.2%
9,COc1cccc(-c2n[nH]cc2C(=O)NC(C)c2n[nH]c(C)n2)c1 (stereo not given),6.595%
10,CCn1cnnc1C1CCN(C(=O)CCCOc2ccccc2)CC1,6.265%
11,COCCOC1CCN(C(C(=O)O)c2c(Cl)cccc2OC)CC1 (stereo not given),87.97%
12,Cc1ccc2c(c1)N(C(=O)C1CCCOC1)CCC2 (stereo not given),0.6184%
13,COc1cc2c(cc1OC)CN(C(=O)NC(C)c1nncn1C)CC2 (stereo not given),-16.43%
14,CN1CC[C@H](N(Cc2ccccc2)CC2CC2)C[C@H](O)C1,101.2%
15,Cc1cccc(CN2CCCCC2c2n[nH]cc2-c2cc(C)no2)c1.Cl (stereo not given),91.3%
16,COCc1nnc(C(=O)N2CCCC(O)C2)o1 (stereo not given),102.5%
17,CCC[C@@H]1CN(C(=O)c2c(F)ccc(C)c2Cl)C[C@H]1C(=O)O,10.65%
18,CCN1CCc2c(sc3c2C(=O)NC(/C=C\c2ccccc2)N3)C1 (stereo not given),141.7%
19,O=C(O)C(F)(F)F.O=C1COC2(CCN(Cc3ccoc3)CC2)CN1c1ccccc1,110.1%
20,Cn1nnc2c1C(COCC1CC1)CN(C(=O)Cc1ccccn1)C2 (stereo not given),3.096%
21,Cc1cc(O)cc(=O)n1CCCC(=O)Nc1n[nH]c2cc(Br)ccc12,109.7%
22,Cc1ncc2c(n1)CN(Cc1nc(-c3ccco3)oc1C)CC2,105%
23,COCCNC(=O)C(C)n1nc(-c2ccc(C)o2)cc(N)c1=O (stereo not given),104.7%
24,c1coc(-c2nnc(CN3CCOC(Cn4cccn4)C3)o2)c1 (stereo not given),-1.801%
